Source: PubChem
BoNT-F LC inh: BoNT F light chain protease inhibition | Multiplex microsphere protease cleavage assay, flow cytometry | inhibition, % at 10 µM | 0.22% of 360,000 active | AID 588497; in the data active = inhibition above about 35%, passing the limit was not always enough; inconclusive = no clear call, values can overlap the other calls
Anthrax LF prot: inhibitors of Bacillus anthracis lethal factor protease; P15917; multiplex microsphere protease cleavage assay, LF; inhibition, % at 10 µM; 0.12% of 360,000 active; AID 588501
Target sequence (P15917 whole entry, looked up): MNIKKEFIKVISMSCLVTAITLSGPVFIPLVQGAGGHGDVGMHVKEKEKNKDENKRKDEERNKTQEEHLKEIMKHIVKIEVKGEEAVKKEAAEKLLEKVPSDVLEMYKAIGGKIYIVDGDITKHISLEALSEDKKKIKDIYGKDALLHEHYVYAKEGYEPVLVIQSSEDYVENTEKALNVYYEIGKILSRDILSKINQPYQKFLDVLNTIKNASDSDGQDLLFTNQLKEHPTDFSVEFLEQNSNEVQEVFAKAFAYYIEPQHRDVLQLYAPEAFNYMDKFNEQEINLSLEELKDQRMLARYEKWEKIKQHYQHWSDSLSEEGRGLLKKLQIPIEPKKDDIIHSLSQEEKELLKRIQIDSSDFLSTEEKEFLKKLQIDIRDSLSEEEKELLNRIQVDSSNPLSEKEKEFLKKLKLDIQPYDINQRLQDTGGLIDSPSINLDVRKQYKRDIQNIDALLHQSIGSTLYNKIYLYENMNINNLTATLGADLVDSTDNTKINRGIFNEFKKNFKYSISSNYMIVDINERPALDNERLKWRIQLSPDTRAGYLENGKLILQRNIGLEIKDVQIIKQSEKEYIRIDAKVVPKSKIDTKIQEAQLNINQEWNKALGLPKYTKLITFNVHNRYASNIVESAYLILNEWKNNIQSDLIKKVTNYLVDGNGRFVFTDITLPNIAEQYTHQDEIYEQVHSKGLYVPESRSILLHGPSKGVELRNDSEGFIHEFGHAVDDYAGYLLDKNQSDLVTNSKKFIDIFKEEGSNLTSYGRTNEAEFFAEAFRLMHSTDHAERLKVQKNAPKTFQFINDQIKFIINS
MazEF act: activators of E. coli MazEF toxin-antitoxin RNase | P0AE70 | FAM/BHQ RNA-DNA oligo cleavage fluorescence, 5 h | activation, % at 20 µM | 0.32% of 350,000 active | AID 504720; in the data active = activation above about 50%
BoNT-A LC inh2: blocks Botulinum neurotoxin A light chain protease; multiplex microsphere protease substrate cleavage, flow cytometry; inhibition, % at 10 µM; 0.17% of 360,000 active
Autofluor counter: flagged as autofluorescent in microsphere protease counterscreen | compound autofluorescence counterscreen, microsphere flow cytometry; stronger effect = higher value | fluorescence intensity (no concentration beside the values) | 3.1% of 360,000 active | AID 624483; in the data active = fluorescence intensity above about 16000; inconclusive = no clear call, values can overlap the other calls
Numbers stand for hits; n = inactive; u = inconclusive; x = not tested or not shown. In the library only some 3.7% were active in any assay of this set; here they are far more common. Rule as the data show it, unless noted: active = inhibition above about 30%; inconclusive = no clear call, values can overlap the other calls; inactive = below that.

SMILES	BoNT-F LC inh	Anthrax LF prot	MazEF act	BoNT-A LC inh2	Autofluor counter
CCOc1ccc(NS(=O)(=O)c2ccc(C(=O)NCc3ccncc3)cc2)cc1	n	n	n	n	42543
Oc1ccc(-c2nc3cnccn3c2Nc2ccc3c(c2)OCCO3)cc1	n	n	n	n	n
CN(C)C(=O)C1Cc2ccccc2CN1S(=O)(=O)c1cccs1 (stereo not given)	n	n	n	n	n
COc1ccc(CC(=O)n2nc(-c3ccc(Cl)cc3)nc2NCc2ccco2)cc1	n	n	n	u	24639
CC(=O)Oc1cc(C(=O)OCC(=O)NC23CC4CC(CC(C4)C2)C3)cc(OC(C)=O)c1OC(C)=O	n	n	n	n	n
Cc1oc(-c2ccc(Cl)cc2)nc1CN1CCC(C(=O)NCc2cccnc2)CC1	n	n	n	n	16967
Cc1cc2nc(-c3ccc(F)cc3)c(CC(C)(C)C)n2c(C)c1Br	n	n	x	n	n
N#CCCN(C(=O)COC(=O)c1ccc(S(=O)(=O)N2CCCC2)cc1)c1cccc(Cl)c1	n	n	n	n	n
O=C(Nc1ccon1)c1cc2ccccc2oc1=O	n	n	n	n	20901
COc1cccc(/C=c2/s/c(=C(\C#N)C(=O)N3CCOCC3)n(-c3ccccc3)c2=O)c1	n	n	n	u	20549
CCOC(=O)c1c(C)c(C(=O)NCCCN2CCCC2=O)c(C)n1CC	n	n	n	n	22714
CCOC(=O)C1=C(C)NC(SCC(N)=O)=C(C#N)C1c1cccs1 (stereo not given)	n	n	n	n	n
CC(C)OC(=O)/C(C#N)=C/c1ccc(-c2ccc(SC(F)F)cc2)o1	n	n	139.8	n	n
CC(C)OC(=O)CSc1nnc(-c2ccc(Cl)cc2)n1N	n	n	n	n	21439
Cc1c(C(=O)N2CCN(c3ccccc3F)CC2)sc2nc(-c3ccccc3)cn12	n	n	n	u	21586
CC(=O)C1C(c2ccccc2Cl)NC(=O)NC1(O)C(F)(F)F (stereo not given)	n	n	n	n	n
CC1=C(C(=O)N2CCOCC2)CC(CC(=O)NCCCCc2ccccc2)C(=O)N1Cc1ccc(C(C)(C)C)cc1 (stereo not given)	n	n	n	n	n
CCCc1cc(=O)n2[nH]c(C)nc2n1	n	n	n	n	24470
CC(=O)Nc1ccnc(-c2cccnc2)n1	n	n	n	n	n
O=C(O)c1cc2cc(Cl)ccc2oc1=O	n	n	n	n	22395
CCN(CC)c1nc2ccccc2n2cnnc12	n	n	n	n	23917
CCOC(=O)C(C)NC(=O)CCc1nnc2ccc(N3CCC(C)CC3)nn12 (stereo not given)	37	n	n	n	n
CCN(c1cccc(C)c1)S(=O)(=O)c1cccc(C(=O)O)c1	n	n	n	n	23200
CCOC(=O)c1c(NC(C)=O)sc2c1CCC(C=NCCCN(CC)CC)=C2Sc1ccccc1	n	31	n	68	n
O=C(c1cnn2c(C(F)(F)F)cc(-c3ccc(Br)cc3)nc12)N1CCOCC1	n	n	n	n	n
SMILES	BoNT-F LC inh	Anthrax LF prot	MazEF act	BoNT-A LC inh2	Autofluor counter
Cc1cc(Cl)c(S(=O)(=O)N2CCN(c3ccc(F)cc3)CC2)cc1OCC(=O)NC1CCCCC1	n	n	n	n	16526
COc1cccc(CN2CCC(C(=O)N3CCN(c4ccccc4F)CC3)CC2)c1	n	n	n	n	n
CCN(c1cccc(C)c1)S(=O)(=O)c1cc2[nH]c(=O)c(=O)[nH]c2cc1C	n	n	x	n	n
COC(=O)CN(C#N)c1nc(N(C)C)nc(N(C)C)n1	n	n	n	n	n
CCOC(=O)NC(Nc1nc2ccccc2s1)(C(=O)OCC)C(F)(F)F (stereo not given)	n	n	n	n	25071
COc1ccccc1NC(=O)c1coc(=O)c(Br)c1	u	n	n	n	n
CCn1c(CN(C)c2ccccc2)nc2ccccc21	n	n	n	n	n
Cc1c(CN2CCCCC2C)c(=O)n(-c2ccccc2)n1C (stereo not given)	n	n	n	u	22027
O=C(c1ccc(S(=O)(=O)N2CCC(c3nc4ccccc4s3)CC2)cc1)N1CCOCC1	n	n	n	n	23501
Cc1nn(CC(=O)O)c(C)c1C	n	n	n	n	21501
Cn1ncc(Cl)c1C(=O)Nc1cccc(Cl)c1	n	n	n	n	n
O=C(Nc1ccc(N2CCN(C(=O)c3ccccc3)CC2)c(Cl)c1)c1ccc(Br)o1	n	n	n	n	23206
CCOC(=O)c1nn(-c2ccc(Cl)cc2)c2nc(CC)c(C#N)c(=O)n12	n	n	n	n	16274
O=C(/C=C/c1c(Cl)cccc1Cl)Nc1ccncc1	n	n	n	n	20186
C#CCOCCOCCOCCNc1nc(N2CCOCC2)nc(N2CCN(C(=O)Cn3cc(CCCCN)nn3)CC2)n1	n	n	n	n	n
CCOc1ccccc1NC(=O)c1cc2ccccc2o1	n	n	n	n	n
CNc1nc(NCc2ccccc2)c2ccccc2n1	n	n	n	n	n
c1ccc(N/N=C(\Cc2ncc[nH]2)c2ccccc2)cc1	n	n	n	n	n
O=[N+]([O-])c1cccc(NC(=S)Nc2nc(-c3ccccc3Cl)cs2)c1	n	n	n	n	u
COc1ccccc1NC(=O)CN(C)S(=O)(=O)c1cccc2cccnc12	n	n	n	n	n
O=C(Cn1cccc1)Nc1ccc(OC(F)(F)F)cc1	n	n	n	n	21063
C=C(C)C(=O)Nc1ccc2nn(-c3ccccc3O)nc2c1	n	n	n	n	n
CC1C/C(=C/c2ccncc2)C(=O)/C(=C/c2ccncc2)C1 (stereo not given)	n	n	n	n	n
CC1(C(=O)Nc2ccc(Cl)c(C(F)(F)F)c2)Cc2c(-c3ccc(C(N)=O)cc3)ccnc2O1 (stereo not given)	n	n	x	n	n
Cc1ccc(CNC(=O)CSc2nc3ccccc3c(=O)n2CC2CCCO2)cc1 (stereo not given)	n	n	n	n	n
SMILES	BoNT-F LC inh	Anthrax LF prot	MazEF act	BoNT-A LC inh2	Autofluor counter
COC(=O)c1c(C)oc2ccc(OC(=O)N3CCOCC3)cc12	n	n	n	n	n
O=C(NCc1cccc(Cl)c1)c1ccc2c(c1)OCO2	n	n	n	u	21016
COC(=O)COc1ccc(S(=O)(=O)Nc2ccc3c(c2)OCCO3)cc1Cl	n	n	n	n	20964
O=C(Nc1ccc2ccccc2c1)c1nn(C23CC4CC(CC(C4)C2)C3)cc1Br	n	n	n	n	23799
Cc1ccc(Cc2c(-c3ccc(Cl)cc3)nc3c(C)cc(Br)cn23)cc1	n	n	x	n	n
COc1ccc(S(=O)(=O)Cc2ccccc2)cc1N	n	n	n	n	23710
O=C1C(Sc2ccccc2)=C[C@@]2(O)CC[C@@H](O)[C@]1(Sc1ccccc1)[C@H]2O	n	n	x	n	n
CC(C)CNS(=O)(=O)c1ccc2c(c1)OCCO2	n	n	n	n	24162
CN(C)c1ncc(S(=O)(=O)c2ccc(Cl)cc2)c(-c2ccc(Cl)cc2Cl)n1	n	n	n	n	n
CCc1cccc(C)c1NC(=O)CN1CCN(S(=O)(=O)c2ccc(C(C)(C)C)cc2)CC1	n	n	n	n	u
Cc1cccnc1Sc1c([N+](=O)[O-])ncn1C	n	n	n	n	n
